Where “and” joins values, the source holds several entries; their conditions need not be identical. Equal values may be shown once. Records with an inconclusive call do not appear. Calls of active or inactive are those of the source. Calls come from the whole dose curve; as a rule, active = well fitted activation curve with a large enough effect; inconclusive = small, poorly fitted or top-dose-only effect; inactive = no such curve, though single readings can be large or run the other way.
These molecules were tested against Cellular tumor antigen p53 (Homo sapiens) (UniProt P04637) (assay: Primary qHTS for small molecule compounds that upregulate eGFP-tagged delta133p53alpha (in N-terminal) cells. (AID 2060322; note: nearly all actives have a fitted effect of over 75% in size;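 for activation: series mostly up to about 56 µM; 0% = DMSO vehicle and 100% = reference activator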)). Details: NCI-H358 eGFP-delta133p53alpha fluorescence, 24 h; activation: stronger effect = higher value.
Cellular tumor antigen p53 (Homo sapiens), sequence (P04637 whole entry, looked up): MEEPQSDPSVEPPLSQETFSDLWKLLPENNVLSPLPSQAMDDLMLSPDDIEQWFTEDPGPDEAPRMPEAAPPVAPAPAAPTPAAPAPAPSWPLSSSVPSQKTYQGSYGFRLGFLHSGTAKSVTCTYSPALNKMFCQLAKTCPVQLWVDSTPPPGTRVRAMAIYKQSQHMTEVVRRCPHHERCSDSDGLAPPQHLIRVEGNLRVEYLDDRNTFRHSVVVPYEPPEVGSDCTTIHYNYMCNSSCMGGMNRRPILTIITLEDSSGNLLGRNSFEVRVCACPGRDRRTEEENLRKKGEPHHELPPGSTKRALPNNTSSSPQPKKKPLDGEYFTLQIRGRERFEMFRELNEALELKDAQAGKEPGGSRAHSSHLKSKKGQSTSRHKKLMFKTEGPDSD
Outline: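 NCI-H358 cells pre-induced 24 h with 10 ng/ml doxycycline to express N-terminal eGFP-delta133p53alpha, then dosed 24 h at 37C without doxycycline; fixed, Hoechst-stained, GFP intensity by laser scanning cytometry, normalized to DMSO (0%) and 57.5 uM 5-azacytidine (100%).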
With c1ccc(-c2ncc(CN3CCN(c4ncccn4)CC3)[nH]2)cc1 the activation was -2.39% (inactive).
For COc1cc2nc(N3CCN(C(=O)COc4c(OC)cccc4C(C)C)CC3)nc(N)c2cc1OC, the activation was -11% (inactive).
For O=C(c1ccc(F)cc1)C1CCN(CCn2c(=O)nc3n(c2=O)CCCC3)CC1, the activation was -6.21% (inactive).
For CC(C)(O)c1ccccc1CC[C@@H](SCC1(CC(=O)O)CC1)c1cccc(/C=C/c2ccc3ccc(Cl)cc3n2)c1, the activation was -15.3% (inactive) and -1.91% (inactive).
Cc1cc(NC(=O)NCCN2CCC(O)(Cc3ccccc3)CC2)c2ccccc2n1 was tested, and the activation was 3.34% (inactive).
In the case of CCCCc1ccc(C(=O)Nc2cc(-c3ccc(Cl)cc3)nn2-c2ccc(Cl)cc2)cc1, the activation is reported as 6.68% (inactive).
In the case of CSc1ccc(C(=O)N[C@@H]2CCCC[C@@H]2NC(=O)CNC(=O)c2cc(C(F)(F)F)ccc2NC(=O)NC(C)C)cc1, the activation is reported as -22% (inactive).
In the case of NC(=O)CCCSc1nc(N)nc(-c2c(Cl)cc3c4c(cccc24)COC3)n1, the activation is reported as -8.59% (inactive).
In the case of COC(=O)CCc1ccc(OCC(O)CNC(C)C)cc1 (stereo not given), the activation is reported as 13.4% (inactive) and 16.7% (inactive).
OC(CC1c2ccccc2-c2cncn21)C1CCCCC1 (stereo not given) was tested, and the activation was -7.16% (inactive).
In the case of COc1ccc2c(c1O[C@H]1CCNC1)CCC2, the activation is reported as -0.955% (inactive).
In the case of c1cc(OCCCN2CCCCC2)ccc1CN1CCCCC1, the activation is reported as 5.25% (inactive).
For CCOC(=O)[C@H](CCc1ccccc1)CC1(C(=O)N[C@H]2CCc3ccccc3N(CC(=O)O)C2=O)CCCC1, the activation was 6.21% (inactive).
In the case of O=C(O)c1ccccc1NC(=O)N1CCC(c2ccccc2C(F)(F)F)CC1, the activation is reported as -3.34% (inactive).
With COc1c(F)cccc1C(=O)N1C[C@@H](C)CC[C@H]1CNc1ccc(Br)cn1 the activation was -8.59% (inactive).
For Cn1c(=O)cc(N2CCCC(N)C2)n(Cc2ccccc2C#N)c1=O (stereo not given), the activation was 0% (inactive).
In the case of O=C(O)c1cc(-c2ccccc2)nc2ccccc12, the activation is reported as -7.34% (inactive) and -10% (inactive) and -1.43% (inactive).
With CCOC(=O)c1sc(NC(=O)[C@H](C(C)C)n2c(=O)[nH]c3ccccc3c2=O)nc1C the activation was 14.3% (inactive).
In the case of C[C@H](Nc1cc2c(-c3ccc4c(c3)OCO4)noc2cn1)c1ccccc1, the activation is reported as 4.77% (inactive).
O=C(O)CC1CCC(c2ccc(NC(=O)c3nnc(Nc4ccc(F)c(F)c4)o3)cc2)CC1 (stereo not given) was tested, and the activation was -0.955% (inactive).
CC(=O)c1ccc2c(c1)[C@H](NC(=O)c1ccc(F)c(Cl)c1)[C@H](O)C(C)(C)O2 was tested, and the activation was 7.16% (inactive).
With O=C(c1cc(Cc2n[nH]c(=O)c3ccccc23)ccc1F)N1CCCNCC1 the activation was -4.3% (inactive).
With CN[C@@H]1[C@@H](O)[C@@H](O[C@@H]2[C@@H](O)[C@H](O[C@H]3O[C@@H]([C@@H](C)NC)CC[C@H]3N)[C@@H](N)C[C@H]2N)OC[C@]1(C)O the activation was -8.59% (inactive).
In the case of O=S(=O)(Nc1ccccc1N1CCCCC1)c1ccc(Cl)s1, the activation is reported as -11.9% (inactive).
For CC(C)C(CO)Nc1nc(Nc2cc(N)cc(Cl)c2)c2ncn(C(C)C)c2n1 (stereo not given), the Potency was 30.1 µM (active).
CC(C)c1c(NC(=O)Nc2ccc(Cl)cc2)c(=O)n(-c2ccccc2)n1C was tested, and the activation was 9.07% (inactive).
With CC[C@H]1OC(=O)[C@H](C)[C@@H](O[C@H]2C[C@@](C)(OC)[C@@H](O)[C@H](C)O2)C(C)[C@@H](O[C@@H]2O[C@H](C)C[C@H](N(C)C)[C@H]2O)[C@](C)(O)C[C@@H](C)CN(C)[C@H](C)[C@@H](O)[C@]1(C)O (stereo not given in full) the activation was -5.73% (inactive).
For CCCSc1nc(NC2CC2c2ccc(F)c(F)c2)c2nnn(C3CC(OCCO)C(O)C3O)c2n1 (stereo not given), the activation was 16.7% (inactive).
In the case of O=C1C(Cc2ccc(O)cc2)N2C(=O)CCN(C(=O)NCc3ccccc3)C2CN1Cc1cccc2ccccc12 (stereo not given), the activation is reported as 19.6% (inactive).
With O=C(COc1ccc(Cl)cc1)NC1CCC(NC(=O)COc2ccc(Cl)cc2)CC1 (stereo not given) the activation was -5.25% (inactive).
COc1ccc(C(=O)NCc2cc(C(C)C)no2)cc1OC1CCN(C)CC1 was tested, and the activation was 4.77% (inactive).
For CC(C)n1c(=O)c(C(=O)NC2CC3CCC(C2)N3C[C@@H](O)CN(C)S(C)(=O)=O)cc2ccccc21 (stereo not given in full), the activation was -10.5% (inactive).
Cn1c2ccc(NC(=O)c3ccccc3)cc2c(=O)n2nc(C(=O)O)cc12 was tested, and the activation was 8.59% (inactive).
With CCCC(N[C@@H](C)C(=O)N1[C@H](C(=O)O)C[C@@H]2CCCC[C@@H]21)C(=O)OCC (stereo not given in full) the activation was 2.39% (inactive).
Cn1cc(S(=O)(=O)c2ccc(Cl)cc2)c2cccc(N3CCNCC3)c21 was tested, and the activation was 3.34% (inactive).
With O=C(NCCN1CCOCC1)c1cc2c(Oc3ccc(NC(=O)C4(C(=O)Nc5ccc(F)cc5)CC4)cc3)ccnc2[nH]1 the activation was 10% (inactive).
With CC(=O)NC[C@H]1CN(c2ccc(N3CCSCC3)c(F)c2)C(=O)O1 the activation was 0% (inactive).
With COc1ccccc1Oc1ccc(N(Cc2cccnc2)S(=O)(=O)CC(F)(F)F)cc1 the activation was -6.21% (inactive).
With CC(C)C[C@@H](C(=O)N[C@@H](Cc1ccc(OCc2ccccc2)cc1)C(=O)NC(C)(C)C)N(C)Cc1ccc(C(C)(C)C)cc1 the activation was -1.91% (inactive).
For COC(=O)N1CCC(n2ncc3c(N4CCOCC4)nc(-c4ccc(NC(=O)NC5CC5)cc4)nc32)CC1, the activation was 12.4% (inactive).
Potency is the fitted concentration of half-maximal effect.
